Assay results reported in PubChem BioAssay.
Records with an inconclusive call do not appear. The source made the active and inactive calls.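 How the source made its calls, unless noted: active means inhibition above the screen-wide mean plus 3 SD, about 51%; inactive means the rest.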

Tests used:
[1] = rapamycin-like changes in RPL19A-GFP expression – cell-based, S. cerevisiae, multiplex flow cytometry, primary screen (AID 1862; in the data active means percent of DMSO control GFP below about 86%;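 further: lower values mimic rapamycin by blocking the RPL19A rise seen in DMSO cells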); conditions: S. cerevisiae RPL19A-GFP strain, flow cytometry fluorescence, 3 h; at 10 µM; stronger effect = lower value
[2] = TOR pathway GLN3 branch reporter MEP2-GFP changes – S. cerevisiae, multiplex flow cytometry, primary screen (AID 1867;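 active means GFP response, as percent of the DMSO control, above the screen-wide mean plus 3 SD, about 139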;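 further: median GFP channel fluorescence of barcode-gated MEP2-GFP cells measured by flow cytometry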); conditions: S. cerevisiae MEP2-GFP strain, 3 h, at 10 µM, stronger effect = higher value, 100% means same as DMSO wells
[3] = TOR pathway RTG branch CIT2 reporter changes – S. cerevisiae, GFP fusion, multiplex flow cytometry, primary screen (AID 1870;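 active means percent response above a set limit, the screen-wide mean plus 3 SD, cut at about 130% in these data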;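 further: barcoded CIT2-GFP strain pooled with four other GFP strains with rapamycin as positive control; median GFP fluorescence per well over plate mean of DMSO wells so 100% = DMSO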); conditions: S. cerevisiae CIT2-GFP expression, 3 h, at 10 µM, stronger effect = higher value
[4] = TOR pathway LAP4-GFP level changes – S. cerevisiae, multiplex flow cytometry, primary screen (AID 1873;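 active means GFP signal, as percent of the solvent control, above the screen mean plus 3 SD, about 149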); conditions: S. cerevisiae LAP4-GFP expression, 3 h, at 10 µM, stronger effect = higher value
[5] = yeast AGP1-GFP level changes, GLN3 branch – cell-based, multiplex flow cytometry, S. cerevisiae, primary screen (AID 1887;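 active means GFP signal above the screen-wide mean plus 3 SD, that is over about 124.5% of the solvent control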;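 further: AGP1-GFP fusion strain of S. cerevisiae within a five-strain barcoded multiplex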); conditions: 3 h, at 10 µM, stronger effect = higher value
[6] = reduced mouse 2C T cell binding to pMHC/ICAM-1 vesicles – MLPCN validation set, flow cytometry, LFA-1/ICAM-1 modulator project, pilot screen (AID 2523;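 active means response below a set limit, under 55% cells CD8-positive and vesicle-bound, and CD8 cells' 90th-percentile brightness under 279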;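 on vesicle binding response: mean PE anti-B7-1 fluorescence of CD8+ cells relative to row control; 100% = QL9-loaded vesicles with DMSO vehicle in the same plate row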); conditions: 2C mouse CD8+ T cells, at 7 µM, stronger effect = lower value; double positive events: measured here: CD8+/vesicle+ event percentage
[7] = target: Integrin beta-1 (Homo sapiens) + Integrin alpha-4 (Homo sapiens) (UniProt P13612+P05556); test: alpha4beta1 integrin LIBS antibody binding reduction – U937 cells, HUTS-21 mAb, flow cytometry, validation set, VLA-4 allosteric modulator project, pilot screen (AID 2674;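 active means inhibition above 50%, about 3 SD of the validation set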;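 further: antibody binding induced by the VLA-4 ligand LDV present at three times its Kd; 0% = LDV ligand with antibody and no compound and 100% = antibody without LDV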); conditions: HUTS-21 LIBS mAb binding, at 6.7 µM, stronger effect = higher value, binding induced by LDV ligand
[8] = calorie-restriction mimetic ROS inhibitors, yeast – validation compound set, pilot screen (AID 2706;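 active means superoxide response below 65% of plate, a cut near 3 SD across the whole screen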;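 further: yeast exposed to compound for one week at 30 degrees C before staining; 100% = mean of all compound wells on the same plate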); conditions: S. cerevisiae aging, superoxide DHE fluorescence; at 10 µM; stronger effect = lower value
[9] = target: Beta-adrenergic receptor kinase 1 (Homo sapiens) (UniProt P25098); test: GRK2 binders displacing RNA aptamer, biochemical, validation, human GRK2, bead flow cytometry (AID 488806;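 active means aptamer binding inhibition above 30%, about 3 SD of noise from non-fluorescent compounds; inactive means inhibition at or below 30%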); conditions: bead-bound GRK2, FAM-aptamer displacement, at 10 µM, stronger effect = higher value
[10] = target: Beta-2 adrenergic receptor (Homo sapiens) (UniProt P07550); test: agonist-induced loss of surface beta2AR – cell-based, FAP fluorogen, flow cytometry, validation set, pilot screen (AID 504459;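 active means percent response above 42, roughly 3 SD of non-fluorescent test compounds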;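 further: agonist-driven loss of surface beta2AR via internalization measured by FAP dye flow cytometry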); conditions: Am2.2-beta2AR cells, at 10 µM, stronger effect = higher value
[11] = target: AP-2 complex subunit beta (Homo sapiens) (UniProt P63010); test: beta-arrestin/AP2 interaction blockers – biochemical, validation set, GST-AP2 beads, flow cytometry, pilot screen (AID 504541;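 active means inhibition above 54%, about 3 SD of non-fluorescent compounds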;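 further: AP2 carries R879A mutation and is captured from E. coli lysate; bead-bound FITC arrestin peptide fluorescence measuring arrestin peptide binding to AP2; 0% = DMSO wells and 100% = excess unlabeled arrestin peptide control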); conditions: FITC arrestin peptide, at 10 µM, stronger effect = higher value, AP2 beta2 appendage fragment, R879A mutant
[12] = cytosolic pH regulators acting via V-ATPase – S. cerevisiae, pHLuorin, HTS validation (AID 504600; in the data active means response above about 15%;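 further: plate controls were DMSO for no effect and reference compound for full effect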); conditions: V-ATPase proton transport, at 10 µM, stronger effect = higher value
[13] = system: anti-desmoglein-3 scFv antibody binding to human DSG3; test: blockers of pathogenic pemphigus antibody–desmoglein-3 binding – biochemical, validation compound set, bead-based, flow cytometry, pilot screen (AID 588368;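 active means binding below the plate cutoff, the plate median minus 3 SD, with a reading above zero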;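 further: signal is the median channel fluorescence of bead-bound GFP antibody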); conditions: Protein G beads, DSG3-Fc, scFv-GFP binding, at 10 µM, stronger effect = lower value
[14] = Nile Red efflux blockade in pump-expressing yeast – validation compound set, multiplex, phenotypic, pilot screen (AID 588506;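 active means efflux inhibition above 0.42, the validation set average plus 4 SD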;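 further: Nile Red retained in cells so higher fluorescence means more efflux inhibition; 0 = negative control wells and 1 = enniatin B 25 µM full block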); conditions: S. cerevisiae pump-expressing triplex, Nile Red efflux flow cytometry; at 10 µM; stronger effect = higher value; the pumps come from Candida albicans
[15] = target: ATP-binding cassette sub-family B member 6 (Homo sapiens) (UniProt Q9NP58); test: blockers of ABCB6-driven porphyrin uptake – K562-ABCB6 cells, flow cytometry, validation set, pilot screen (AID 588550); conditions: K562-ABCB6 porphyrin accumulation, 1 h, at 10 µM, stronger effect = higher value;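 further: 0% = DMSO wells and 100% = benzethonium chloride 70 µM positive control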
[16] = AML differentiation inducers, ER-HoxA9 marrow cells – cell-based, GFP/MAC1 double positive, flow cytometry, validation set, primary screen (AID 588685;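 active means differentiation response of at least 50%, scaled between solvent and reference control, from cells with both markers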;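 further: compound exposure lasts four days before antibody staining and flow analysis; 0% = DMSO wells and 100% = 5 µM fulvestrant positive control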); conditions: stronger effect = higher value, normalized: vehicle 0, fulvestrant 100

Sequence of ATP-binding cassette sub-family B member 6 (Homo sapiens) (Q9NP58 whole entry, looked up): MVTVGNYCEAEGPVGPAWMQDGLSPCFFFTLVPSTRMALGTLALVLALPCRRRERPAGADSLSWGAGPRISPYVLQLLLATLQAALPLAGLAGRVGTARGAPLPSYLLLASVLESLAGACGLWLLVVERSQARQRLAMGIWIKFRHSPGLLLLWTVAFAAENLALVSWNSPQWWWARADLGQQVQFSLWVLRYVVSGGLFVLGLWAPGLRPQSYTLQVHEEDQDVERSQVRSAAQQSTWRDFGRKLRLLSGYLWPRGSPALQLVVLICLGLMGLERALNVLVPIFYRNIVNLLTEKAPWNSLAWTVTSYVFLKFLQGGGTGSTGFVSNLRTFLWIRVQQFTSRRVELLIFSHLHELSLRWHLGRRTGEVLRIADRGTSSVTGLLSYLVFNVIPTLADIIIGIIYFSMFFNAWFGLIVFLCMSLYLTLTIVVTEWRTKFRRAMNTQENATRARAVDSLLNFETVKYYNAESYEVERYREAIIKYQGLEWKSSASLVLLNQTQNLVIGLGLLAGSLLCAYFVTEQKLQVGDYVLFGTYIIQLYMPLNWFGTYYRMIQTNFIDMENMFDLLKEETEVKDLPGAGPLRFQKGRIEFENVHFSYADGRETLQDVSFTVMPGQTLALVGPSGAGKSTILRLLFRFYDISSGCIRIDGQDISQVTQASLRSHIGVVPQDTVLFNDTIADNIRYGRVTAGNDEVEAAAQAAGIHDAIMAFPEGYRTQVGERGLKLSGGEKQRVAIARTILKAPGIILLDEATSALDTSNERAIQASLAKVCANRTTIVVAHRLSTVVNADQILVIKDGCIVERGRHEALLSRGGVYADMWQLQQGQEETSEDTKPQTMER
Sequence of Beta-2 adrenergic receptor (Homo sapiens) (P07550 whole entry, looked up): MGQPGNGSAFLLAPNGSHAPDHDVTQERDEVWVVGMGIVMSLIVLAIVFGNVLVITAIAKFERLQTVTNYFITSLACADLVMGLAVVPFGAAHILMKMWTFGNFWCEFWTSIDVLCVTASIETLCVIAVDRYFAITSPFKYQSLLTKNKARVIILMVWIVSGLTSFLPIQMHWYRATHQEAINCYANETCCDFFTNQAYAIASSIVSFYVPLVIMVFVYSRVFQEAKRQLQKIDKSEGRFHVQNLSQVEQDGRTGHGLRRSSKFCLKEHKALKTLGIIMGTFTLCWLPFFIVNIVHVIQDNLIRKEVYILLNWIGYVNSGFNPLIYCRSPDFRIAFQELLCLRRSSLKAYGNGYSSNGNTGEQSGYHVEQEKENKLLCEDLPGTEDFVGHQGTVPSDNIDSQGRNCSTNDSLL
Sequence of AP-2 complex subunit beta (Homo sapiens) (P63010 whole entry, looked up, the tested form may be a part, one chain of several): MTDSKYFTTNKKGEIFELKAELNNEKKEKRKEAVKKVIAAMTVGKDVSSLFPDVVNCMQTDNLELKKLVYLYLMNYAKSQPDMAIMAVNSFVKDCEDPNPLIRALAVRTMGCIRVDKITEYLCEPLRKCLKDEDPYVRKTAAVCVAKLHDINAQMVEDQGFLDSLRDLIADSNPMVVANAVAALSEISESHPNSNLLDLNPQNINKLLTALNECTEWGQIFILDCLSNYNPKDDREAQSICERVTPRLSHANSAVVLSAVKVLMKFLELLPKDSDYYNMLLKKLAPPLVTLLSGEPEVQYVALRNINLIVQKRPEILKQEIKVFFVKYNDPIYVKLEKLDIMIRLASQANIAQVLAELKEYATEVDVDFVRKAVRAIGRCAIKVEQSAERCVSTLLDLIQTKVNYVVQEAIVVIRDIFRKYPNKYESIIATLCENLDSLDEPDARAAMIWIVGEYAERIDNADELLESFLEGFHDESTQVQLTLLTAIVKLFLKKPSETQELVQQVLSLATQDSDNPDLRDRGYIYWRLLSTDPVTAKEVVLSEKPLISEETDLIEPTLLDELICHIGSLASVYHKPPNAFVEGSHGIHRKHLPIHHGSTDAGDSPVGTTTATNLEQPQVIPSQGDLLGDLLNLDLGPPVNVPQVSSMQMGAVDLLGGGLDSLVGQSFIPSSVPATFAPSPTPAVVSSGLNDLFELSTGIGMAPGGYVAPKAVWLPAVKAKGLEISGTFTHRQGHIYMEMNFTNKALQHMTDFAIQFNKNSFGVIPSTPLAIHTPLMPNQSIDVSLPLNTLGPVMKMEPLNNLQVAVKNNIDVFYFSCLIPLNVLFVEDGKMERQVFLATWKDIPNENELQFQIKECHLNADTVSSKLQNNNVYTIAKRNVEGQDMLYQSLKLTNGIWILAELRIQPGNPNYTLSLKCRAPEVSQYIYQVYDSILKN
Sequence of Beta-adrenergic receptor kinase 1 (Homo sapiens) (P25098 whole entry, looked up): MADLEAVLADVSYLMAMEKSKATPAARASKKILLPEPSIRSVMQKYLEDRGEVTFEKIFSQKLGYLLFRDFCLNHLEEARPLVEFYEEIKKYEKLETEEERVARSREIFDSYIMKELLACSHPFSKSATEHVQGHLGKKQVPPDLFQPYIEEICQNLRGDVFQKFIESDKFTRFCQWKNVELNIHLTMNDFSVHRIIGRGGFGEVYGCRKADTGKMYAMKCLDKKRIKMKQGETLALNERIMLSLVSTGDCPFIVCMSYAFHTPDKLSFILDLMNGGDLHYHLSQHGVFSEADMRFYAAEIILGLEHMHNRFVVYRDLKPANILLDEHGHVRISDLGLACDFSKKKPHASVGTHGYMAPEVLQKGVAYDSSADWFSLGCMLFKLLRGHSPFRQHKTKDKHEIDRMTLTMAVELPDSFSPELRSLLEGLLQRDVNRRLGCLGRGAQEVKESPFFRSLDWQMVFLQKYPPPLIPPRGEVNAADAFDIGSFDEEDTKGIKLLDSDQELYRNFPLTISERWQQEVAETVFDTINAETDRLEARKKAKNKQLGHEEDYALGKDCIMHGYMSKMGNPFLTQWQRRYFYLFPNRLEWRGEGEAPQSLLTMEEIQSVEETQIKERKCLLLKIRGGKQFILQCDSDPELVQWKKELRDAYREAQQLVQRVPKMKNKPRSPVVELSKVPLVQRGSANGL
Sequence of Integrin beta-1 (Homo sapiens) + Integrin alpha-4 (Homo sapiens) (P05556 whole entry, looked up): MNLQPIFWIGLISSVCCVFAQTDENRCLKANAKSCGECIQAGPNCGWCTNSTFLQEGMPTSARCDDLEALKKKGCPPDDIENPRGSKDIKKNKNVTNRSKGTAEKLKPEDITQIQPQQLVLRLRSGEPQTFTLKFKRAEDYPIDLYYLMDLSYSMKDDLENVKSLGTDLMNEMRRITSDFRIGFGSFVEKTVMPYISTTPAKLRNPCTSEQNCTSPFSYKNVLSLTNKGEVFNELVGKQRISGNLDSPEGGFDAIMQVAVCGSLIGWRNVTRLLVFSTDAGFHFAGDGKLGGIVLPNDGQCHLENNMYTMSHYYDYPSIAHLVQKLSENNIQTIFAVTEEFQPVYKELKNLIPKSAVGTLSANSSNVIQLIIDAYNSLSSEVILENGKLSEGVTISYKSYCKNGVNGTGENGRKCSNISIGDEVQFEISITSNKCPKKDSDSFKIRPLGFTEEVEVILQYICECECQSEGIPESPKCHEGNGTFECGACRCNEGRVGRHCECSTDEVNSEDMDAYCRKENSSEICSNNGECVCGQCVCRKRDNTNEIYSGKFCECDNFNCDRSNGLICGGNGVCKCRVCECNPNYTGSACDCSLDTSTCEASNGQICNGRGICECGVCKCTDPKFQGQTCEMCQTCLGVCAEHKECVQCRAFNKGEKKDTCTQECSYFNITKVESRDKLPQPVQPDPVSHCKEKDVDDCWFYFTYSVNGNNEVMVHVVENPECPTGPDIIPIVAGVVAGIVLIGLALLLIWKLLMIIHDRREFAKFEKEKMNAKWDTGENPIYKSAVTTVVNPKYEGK
Sequence of Integrin beta-1 (Homo sapiens) + Integrin alpha-4 (Homo sapiens) (P13612 whole entry, looked up): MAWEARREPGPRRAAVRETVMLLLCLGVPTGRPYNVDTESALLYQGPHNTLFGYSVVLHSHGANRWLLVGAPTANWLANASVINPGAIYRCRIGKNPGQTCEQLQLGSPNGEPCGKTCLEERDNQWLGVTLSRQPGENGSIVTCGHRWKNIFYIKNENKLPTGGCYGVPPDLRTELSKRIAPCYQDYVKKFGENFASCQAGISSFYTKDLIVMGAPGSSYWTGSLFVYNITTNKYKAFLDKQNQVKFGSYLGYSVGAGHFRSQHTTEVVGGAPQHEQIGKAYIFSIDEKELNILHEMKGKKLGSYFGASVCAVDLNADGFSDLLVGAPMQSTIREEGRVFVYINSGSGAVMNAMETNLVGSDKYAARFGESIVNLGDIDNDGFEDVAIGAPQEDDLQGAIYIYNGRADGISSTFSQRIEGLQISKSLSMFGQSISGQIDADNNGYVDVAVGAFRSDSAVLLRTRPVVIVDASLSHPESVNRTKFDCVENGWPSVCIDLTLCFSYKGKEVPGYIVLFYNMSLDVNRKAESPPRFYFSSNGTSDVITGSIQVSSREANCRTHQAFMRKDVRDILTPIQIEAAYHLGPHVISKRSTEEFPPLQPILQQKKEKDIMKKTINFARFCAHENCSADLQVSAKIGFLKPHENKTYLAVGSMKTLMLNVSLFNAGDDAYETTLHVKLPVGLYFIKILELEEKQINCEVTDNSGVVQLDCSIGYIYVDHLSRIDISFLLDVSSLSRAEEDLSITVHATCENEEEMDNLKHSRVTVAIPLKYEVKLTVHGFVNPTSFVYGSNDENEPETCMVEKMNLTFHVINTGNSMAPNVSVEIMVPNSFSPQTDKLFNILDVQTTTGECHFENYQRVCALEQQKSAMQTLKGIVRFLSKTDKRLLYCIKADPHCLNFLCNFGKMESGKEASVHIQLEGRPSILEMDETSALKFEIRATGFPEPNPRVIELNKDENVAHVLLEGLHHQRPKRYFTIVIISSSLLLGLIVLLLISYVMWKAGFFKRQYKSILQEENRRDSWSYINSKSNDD

Compound | percent of DMSO control GFP [1] | GFP response vs DMSO [2] | percent response of DMSO control [3] | GFP response vs DMSO [4] | GFP response, % of DMSO [5] | double positive events [6] | vesicle binding response [6] | inhibition [7] | superoxide response (% of plate) [8] | aptamer binding inhibition [9] | response [10] | inhibition [11] | response [12] | binding (% of control) [13] | efflux inhibition (fraction of control) [14] | inhibition [15] | differentiation response [16]
CC1CCN(C(=O)Oc2ccccc2)CC1 | 105% (inactive) | 111% (inactive) | 103% (inactive) | 102% (inactive) | 107% (inactive) | 57.9% | 143% (inactive) | 2.93% (inactive) | 111% (inactive) | 0% (inactive) | 0.66% (inactive) | -6.8% (inactive) | 0.42% (inactive) | 101% (inactive) | 0.045 (inactive) | 5% (inactive) | -6.03% (inactive)
CC(=O)SC1CC2=CC(=O)CCC2(C)C2CCC3(C)C(CCC34CCC(=O)O4)C12 (stereo not drawn) | 103% (inactive) | 103% (inactive) | 107% (inactive) | 109% (inactive) | 107% (inactive) | 64.4% | 247% (inactive) | -3.57% (inactive) | 98.5% (inactive) | 5% (inactive) | -4.96% (inactive) | -8.52% (inactive) | 1.6% (inactive) | 100% (inactive) | -0.04 (inactive) | -3% (inactive) | 3.18% (inactive)
O=C(NO)c1ccccc1O | 103% (inactive) | 107% (inactive) | 105% (inactive) | 94.8% (inactive) | 106% (inactive) | 63.6% | 158% (inactive) | 8.29% (inactive) | 95.5% (inactive) | 2% (inactive) | -0.56% (inactive) | 36.8% (inactive) | -8.07% (inactive) | 98.8% (inactive) | 0.03 (inactive) | 9% (inactive) | -13.3% (inactive)
CC1(C)CC(CNCCC(c2ccc(F)cc2)c2ccco2)CCO1 (stereo not drawn) | 96.1% (inactive) | 110% (inactive) | 106% (inactive) | 82.5% (inactive) | 103% (inactive) | 93.3% | 272% (inactive) | 3.55% (inactive) | 87.8% (inactive) | 3% (inactive) | 4.87% (inactive) | 0.76% (inactive) | 5.44% (inactive) | 104% (inactive) | 0.12 (inactive) | 11% (inactive) | -4.09% (inactive)
COC(=O)C1=C(C)N(Cc2ccco2)C(=O)/C1=C\c1ccc([N+](=O)[O-])cc1 | 102% (inactive) | 103% (inactive) | 97.8% (inactive) | 95.3% (inactive) | 96.2% (inactive) | 66.2% | 232% (inactive) | -274% (inactive) | 112% (inactive) | -4% (inactive) | 15.1% (inactive) | 43.9% (inactive) | -6.06% (inactive) | 205% (inactive) | 0.18 (inactive) | -55% (inactive) | 42.3% (inactive)
NC(=O)C1CCCNC1 (stereo not drawn) | 106% (inactive) | 98.7% (inactive) | 109% (inactive) | 98% (inactive) | 105% (inactive) | 75.5% | 302% (inactive) | 1.59% (inactive) | 104% (inactive) | -2% (inactive) | 7.03% (inactive) | 0.42% (inactive) | -3.07% (inactive) | 103% (inactive) | 0.11 (inactive) | 10% (inactive) | 8.59% (inactive)
O=C(Nc1ccc(Cl)cn1)Nc1ccccc1Cl | 103% (inactive) | 105% (inactive) | 107% (inactive) | 111% (inactive) | 102% (inactive) | 64.5% | 144% (inactive) | -3.77% (inactive) | 93.6% (inactive) | 2% (inactive) | -0.99% (inactive) | -8.05% (inactive) | 23.4% (active) | 105% (inactive) | -0.55 (inactive) | -4% (inactive) | -11.9% (inactive)
Cc1[nH]c2ccccc2c1C(=O)C(=O)NCc1ccco1 | 103% (inactive) | 104% (inactive) | 101% (inactive) | 112% (inactive) | 113% (inactive) | 62% | 151% (inactive) | -14.7% (inactive) | 97.1% (inactive) | 8% (inactive) | -22.4% (inactive) | 5.02% (inactive) | -4.14% (inactive) | 106% (inactive) | -0.04 (inactive) | 4% (inactive) | -4% (inactive)
O=C(O)COc1ccc2occ(C(=O)c3ccccc3)c2c1 | 99.8% (inactive) | 106% (inactive) | 101% (inactive) | 96% (inactive) | 92.9% (inactive) | 63.9% | 180% (inactive) | 15.1% (inactive) | 107% (inactive) | 4% (inactive) | -5% (inactive) | 0.98% (inactive) | 0.64% (inactive) | 94.2% (inactive) | -0.17 (inactive) | 3% (inactive) | 7.09% (inactive)
CC(C)C(=O)Nc1ccc2c3c(cccc13)CC2 | 95% (inactive) | 98.5% (inactive) | 92% (inactive) | 124% (inactive) | 102% (inactive) | 62.6% | 191% (inactive) | 10.5% (inactive) | 99.4% (inactive) | 5% (inactive) | 21.1% (inactive) | 18.6% (inactive) | -2.45% (inactive) | 94.9% (inactive) | -0.24 (inactive) | 8% (inactive) | 5.6% (inactive)
CC(=O)N/C(=C/c1ccc2c(c1)OCO2)C(=O)NCCO | 98.2% (inactive) | 106% (inactive) | 93.9% (inactive) | 111% (inactive) | 106% (inactive) | 61.5% | 3870% (inactive) | -5.89% (inactive) | 106% (inactive) | 0% (inactive) | 2.49% (inactive) | -4.62% (inactive) | 1.75% (inactive) | 97.4% (inactive) | -0.42 (inactive) | 2% (inactive) | -5.6% (inactive)
COc1ccc(NC(=O)CC(c2ccccc2)c2ccco2)cc1 (stereo not drawn) | 103% (inactive) | 97.2% (inactive) | 105% (inactive) | 86.8% (inactive) | 96.8% (inactive) | 62.8% | 164% (inactive) | -15% (inactive) | 91.5% (inactive) | 2% (inactive) | -5.85% (inactive) | -3.8% (inactive) | 3.58% (inactive) | 100% (inactive) | -0.07 (inactive) | 3% (inactive) | 1.22% (inactive)
NC(=O)c1ccccc1O | 103% (inactive) | 108% (inactive) | 92.8% (inactive) | 95.8% (inactive) | 97.4% (inactive) | 64.5% | 199% (inactive) | 11.1% (inactive) | 95.9% (inactive) | -1% (inactive) | 6.88% (inactive) | 33.5% (inactive) | -2.79% (inactive) | 100% (inactive) | 1.03 (active) | 3% (inactive) | 10.3% (inactive)
CC(=O)c1cccc2c(O)c(C3=Nc4ccccc4C3=O)[nH]c12 | 88% (inactive) | 118% (inactive) | 114% (inactive) | 85.3% (inactive) | 90.8% (inactive) | 69.7% | 202% (inactive) | -29.4% (inactive) | 129% (inactive) | 4% (inactive) | -1.02% (inactive) | -5.62% (inactive) | 0.43% (inactive) | 103% (inactive) | 0.23 (inactive) | 9% (inactive) | 4.91% (inactive)
COc1ccc(C(=O)NCc2cccnc2)cc1 | 103% (inactive) | 101% (inactive) | 98.6% (inactive) | 85.4% (inactive) | 94.6% (inactive) | 58.3% | 247% (inactive) | 11.9% (inactive) | 105% (inactive) | 7% (inactive) | 3.58% (inactive) | -8.5% (inactive) | 1.75% (inactive) | 101% (inactive) | -0.13 (inactive) | 6% (inactive) | -24.8% (inactive)
COc1ccc2[nH]c3c(c2c1)CCNC3C1CC=C(C)CC1 (stereo not drawn) | 95.9% (inactive) | 128% (inactive) | 104% (inactive) | 79.8% (inactive) | 101% (inactive) | 69% | 519% (inactive) | 7.43% (inactive) | 111% (inactive) | -1% (inactive) | 13.6% (inactive) | 2.43% (inactive) | -0.18% (inactive) | 113% (inactive) | 0.12 (inactive) | -1% (inactive) | 0.82% (inactive)
COc1ccccc1OCC(=O)O | 96.3% (inactive) | 107% (inactive) | 98.6% (inactive) | 122% (inactive) | 103% (inactive) | 61.5% | 167% (inactive) | 3.67% (inactive) | 106% (inactive) | -3% (inactive) | -4.79% (inactive) | -3.11% (inactive) | -0.38% (inactive) | 99.3% (inactive) | -0.06 (inactive) | 6% (inactive) | -26.4% (inactive)
CCOc1ccc2nc(S(N)(=O)=O)sc2c1 | 101% (inactive) | 104% (inactive) | 99.7% (inactive) | 100% (inactive) | 103% (inactive) | 55.1% | 103% (inactive) | 0.25% (inactive) | 102% (inactive) | 5% (inactive) | 3.56% (inactive) | -2.81% (inactive) | -4.65% (inactive) | 101% (inactive) | -0.29 (inactive) | 7% (inactive) | -13.3% (inactive)
O=C(N/C(=C/C=C\c1ccccc1)C(=O)N1CCOCC1)c1ccc(Br)cc1 | 98.4% (inactive) | 107% (inactive) | 100% (inactive) | 123% (inactive) | 115% (inactive) | 65.2% | 185% (inactive) | 2.29% (inactive) | 84.9% (inactive) | 1% (inactive) | -28% (inactive) | 6.94% (inactive) | 2.4% (inactive) | 103% (inactive) | 0.42 (inactive) | 2% (inactive) | -6.96% (inactive)
